Our source for the growth values is PubChem BioAssay (NCI).

The panel holds about 83,000 compounds, 20% with a hit somewhere; the sample as a whole holds those more often.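 Values shown are percent growth following 48 h exposure of cells in 96-well plates to a single concentration of compound; below 10 was considered active.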 Unmarked numbers belong to inactive results. Calls of active or inactive are those of the source.

The first assay has as its system OVCAR-5 ovarian. Description: NCI-60 one-dose screen, 48 h (100 = growth as untreated, 0 = no growth, -100 = all killed). The conditions noted are these: 10 µM unless noted.
With `N#CC1(O)CCCCC1`, the growth is 98.2%.
With `CCCCCCCCNC(=O)C(C)C`, the growth was 97.9%.
For the molecule `NNc1ncccn1`, the growth is 108%.
With `COc1ccc(/C=C\C(=O)/C=C/c2ccc(OC)cc2)cc1`, the growth is 107%.
For the molecule `Cc1cc(C(=O)NN)c(C#N)c(=O)[nH]1`, the growth is 106%.
Regarding `CC(=O)c1ccc(C)cc1`, the growth was 104%.
For `O=C(Nc1ccc([N+](=O)[O-])cc1)C(=O)Nc1ccc([N+](=O)[O-])cc1`, the growth is 102%.
Still for that read-out and setting: the figure for `NC(CSSCC(N)C(=O)O)C(=O)O` (centres undefined) is -5.59% (active).
Turning to `CC(C)C(C)(C)C(=O)C(C)(C)C(C)(C)C`, the growth is 97.5%.
`C=C1C(=O)C2CCN1CC2`: the growth was 99.6%.
As to `CC12CCC3c4ccc(O)cc4CCC3C1CCC2=O` (centres undefined), the growth is 112%.
The same measure, in the same setting: the figure for `CC(=O)CSc1ncnc2nc[nH]c12` is 95.8%; for `O=[N+]([O-])c1c(Cl)ncnc1Cl` it is 85.7%.
Take `CCCCCCCCCCCCCCCCCCSC(=N)N`: the growth was 83.2%.
With `O=Cc1ccc(O)c(O)c1`, the growth was 96.2%.
With `O=[n+]1ccn([O-])c2ccccc21`, the growth is 93.1%.
Take `Nc1ccc(F)c(Cl)c1F`: the growth is 98.8%.
As for `S=C(NCc1ccccc1)N1CCC(CCCC2CCN(C(=S)NCc3ccccc3)CC2)CC1`, the growth is 121%.
Regarding `Clc1ncnc2nc[nH]c12`, the growth was 101%.
Still for that read-out and setting: in the case of `CC(C)Sc1ncnc2nc[nH]c12` it was 101%.
`NNc1ncnc2nc[nH]c12`: the growth was 63.7%.
Regarding `CCOC(=O)CNC`, the growth was 97.2%.
As for `C=CC1=NC(C)(C)CC(C)O1` (centres undefined), the growth is 104%.
For the molecule `O=C(CC(CC(=O)c1ccccc1)c1ccccn1)c1ccccc1`, the growth is 105%.
`CC(=O)OC/C(C)=C\CC(C)COC(C)=O` (centres undefined): the growth is 111%.
On to `OCc1cccnc1`, for which the growth was 99.6%.
Consider `COc1cccc(N=CNc2cccc(OC)c2)c1`, for which the growth was 103%.
On to `O=C(Nc1c(Cl)cc(Cl)cc1Cl)ON=C1CCCCC1`, for which the growth is 96.4%.
On the same count and under the same terms, in the case of `Cc1nc(C)c(C(=O)O)cc1C(=O)O` it was 97.5%; in that of `C=CC(C)C(C)(C)O` (centres undefined), 98.7%.
Same read-out and setting: the figure for `CCC(/C=C\C(C)=O)CC` is 104%; for `O=[N+]([O-])c1ccc(-c2nc(N(CCO)CCO)c3ccccc3n2)o1` it is -5.6% (active).
`COC(=O)c1ccccc1C(=O)c1c(C)cc(C)cc1C`: the growth is 101%.
As for `Cc1ccc(O)c(N)c1`, the growth is 115%.
Consider `CC(=O)c1cccc(N(C)S(=O)(=O)c2ccc(C)cc2)c1`, for which the growth is 90.7%.
With `O=C1CSc2ccccc2N1`, the growth was 116%.
Turning to `Cn1c(=O)c2[nH]c(CCCCC(=O)O)nc2n(C)c1=O`, the growth was 112%.

In the next assay the test system is OVCAR-4 ovarian. The description is as above. The conditions noted are these: 10 µM unless noted.
Turning to `N#CC1(O)CCCCC1`, the growth was 126%.
Regarding `CCCCCCCCNC(=O)C(C)C`, the growth was 96.9%.
As to `NNc1ncccn1`, the growth is 101%.
On to `COc1ccc(/C=C\C(=O)/C=C/c2ccc(OC)cc2)cc1`, for which the growth is 88.6%.
With `Cc1cc(C(=O)NN)c(C#N)c(=O)[nH]1`, the growth was 107%.
In the case of `CC(=O)c1ccc(C)cc1`, the growth was 112%.
On the same count and under the same terms, in the case of `NC(CSSCC(N)C(=O)O)C(=O)O` (centres undefined) it was 35.4%.
For the molecule `CC(C)C(C)(C)C(=O)C(C)(C)C(C)(C)C`, the growth was 117%.
Same read-out and setting: the figure for `C=C1C(=O)C2CCN1CC2` is 101%.
With `CC12CCC3c4ccc(O)cc4CCC3C1CCC2=O` (centres undefined), the growth was 106%.
On the same count and under the same terms, the figure for `CC(=O)CSc1ncnc2nc[nH]c12` is 66.9%.
With `O=[N+]([O-])c1c(Cl)ncnc1Cl`, the growth is 103%.
In the case of `O=Cc1ccc(O)c(O)c1`, the growth is 97.1%.
Consider `S=C(NCc1ccccc1)N1CCC(CCCC2CCN(C(=S)NCc3ccccc3)CC2)CC1`, for which the growth is 76.9%.
Turning to `Clc1ncnc2nc[nH]c12`, the growth is 103%.
As for `CC(C)Sc1ncnc2nc[nH]c12`, the growth is 115%.
On the same count and under the same terms, in the case of `NNc1ncnc2nc[nH]c12` it was 44.6%.
As to `CCOC(=O)CNC`, the growth was 96.5%.
For `C=CC1=NC(C)(C)CC(C)O1` (centres undefined), the growth was 98.6%.
Still for that read-out and setting: in the case of `OCc1cccnc1` it was 115%; in that of `O=C(Nc1c(Cl)cc(Cl)cc1Cl)ON=C1CCCCC1`, 108%; in that of `Cc1nc(C)c(C(=O)O)cc1C(=O)O`, 122%.
On to `C=CC(C)C(C)(C)O` (centres undefined), for which the growth was 113%.
Consider `CCC(/C=C\C(C)=O)CC`, for which the growth is 86.5%.
With `O=[N+]([O-])c1ccc(-c2nc(N(CCO)CCO)c3ccccc3n2)o1`, the growth was -25.7% (active).
Consider `Cc1ccc(O)c(N)c1`, for which the growth is 111%.
In the case of `O=C1CSc2ccccc2N1`, the growth is 98.9%.
On the same count and under the same terms, in the case of `Cn1c(=O)c2[nH]c(CCCCC(=O)O)nc2n(C)c1=O` it was 124%.

The next assay deals with SK-OV-3 ovarian. Described as above. As to conditions: 10 µM unless noted.
In the case of `N#CC1(O)CCCCC1`, the growth was 93.6%.
`CCCCCCCCNC(=O)C(C)C`: the growth was 105%.
The same measure, in the same setting: the figure for `NNc1ncccn1` is 105%.
The same measure, in the same setting: the figure for `COc1ccc(/C=C\C(=O)/C=C/c2ccc(OC)cc2)cc1` is 104%; for `CC(=O)c1ccc(C)cc1` it is 121%; for `O=C(Nc1ccc([N+](=O)[O-])cc1)C(=O)Nc1ccc([N+](=O)[O-])cc1` it is 93.5%.
As for `CC(C)C(C)(C)C(=O)C(C)(C)C(C)(C)C`, the growth is 82.8%.
With `C=C1C(=O)C2CCN1CC2`, the growth is 105%.
`CC12CCC3c4ccc(O)cc4CCC3C1CCC2=O` (centres undefined): the growth was 117%.
Same read-out and setting: the figure for `O=[N+]([O-])c1c(Cl)ncnc1Cl` is 104%.
Consider `CCCCCCCCCCCCCCCCCCSC(=N)N`, for which the growth was 83.3%.
`O=[n+]1ccn([O-])c2ccccc21`: the growth is 109%.
As for `Nc1ccc(F)c(Cl)c1F`, the growth is 113%.
Regarding `S=C(NCc1ccccc1)N1CCC(CCCC2CCN(C(=S)NCc3ccccc3)CC2)CC1`, the growth was 100%.
Take `CCOC(=O)CNC`: the growth was 106%.
Turning to `C=CC1=NC(C)(C)CC(C)O1` (centres undefined), the growth was 108%.
Regarding `O=C(CC(CC(=O)c1ccccc1)c1ccccn1)c1ccccc1`, the growth is 104%.
Same read-out and setting: the figure for `CC(=O)OC/C(C)=C\CC(C)COC(C)=O` (centres undefined) is 101%; for `OCc1cccnc1` it is 107%; for `COc1cccc(N=CNc2cccc(OC)c2)c1` it is 103%.
Still for that read-out and setting: the figure for `O=C(Nc1c(Cl)cc(Cl)cc1Cl)ON=C1CCCCC1` is 114%; for `Cc1nc(C)c(C(=O)O)cc1C(=O)O` it is 104%; for `C=CC(C)C(C)(C)O` (centres undefined) it is 106%.
Same read-out and setting: the figure for `CCC(/C=C\C(C)=O)CC` is 110%; for `O=[N+]([O-])c1ccc(-c2nc(N(CCO)CCO)c3ccccc3n2)o1` it is -4.36% (active); for `COC(=O)c1ccccc1C(=O)c1c(C)cc(C)cc1C` it is 102%.
As for `CC(=O)c1cccc(N(C)S(=O)(=O)c2ccc(C)cc2)c1`, the growth was 109%.
As to `O=C1CSc2ccccc2N1`, the growth is 112%.
For `Cn1c(=O)c2[nH]c(CCCCC(=O)O)nc2n(C)c1=O`, the growth was 113%.
